HCMV inh: blocks human cytomegalovirus replication; 410,000 tested, 4.5% active; AID 1259415; HFF cells, HCMV-luciferase reporter, 72 h; stronger effect = lower value; activity change, negative = inhibition, % at 57.5 µM; in the data active means activity change below about -60%; inconclusive means no clear call, values can overlap the other calls; inactive means above about -39%
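After 16 h attachment at 37C, HFF cells received test compound and HCMV-luciferase (1 PFU/cell); reporter luminescence read 72 h later, data normalized against buffer-only and known inhibitor Salinomycin.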
MARV entry inh: blocks Marburg virus binding to or entry into cells. Marburg virus pseudotyped entry inhibition, cell reporter. 300,000 tested, 1.8% active. Potency, µM (titrated, usually from 37.8 µM), inactives show top-dose activity change, negative = inhibition, usual class: inhibitors; calls by dose curve; tested in HEK293 cells; further: potency means the concentration at half of the fitted maximal effect
Lassa entry inh: inhibitors of Lassa virus binding or cell entry; Lassa virus pseudotype entry inhibition, cell reporter; Potency, µM (top dose mostly 37.9 µM), for inactives: top-dose activity change, negative = inhibition, most hits filed as inhibitors; 300,000 tested, 1.2% active; AID 540256; calls by dose curve; tested in HEK293 cells; further: potency means the concentration at half of the fitted maximal effect; nearly all actives have a fitted effect of over 50% in size
HCV inh: HCV inhibition; Huh7.5.1 HCVcc-Cre infection, luciferase reporter, 44 h; Potency, µM (series often up to 41.8 µM), for inactives: top-dose activity change, negative = inhibition, actives largely listed as inhibitors; 340,000 tested, 3.4% active; active means well fitted inhibition curve with a large enough effect; inconclusive means small, poorly fitted or top-dose-only effect, or another doubt; inactive means no such curve, though single readings can be large or run the other way; further: potency means the concentration at half of the fitted maximal effect
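A cell-based infection assay in which seeded cells (1,000 per well) receive test compound after 4 h, are inoculated with HCVcc-Cre at approximately 0.5 moi, and are incubated 44 h before luminescence detection.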
FMDV antiviral: foot and mouth disease virus antiviral activity | FMDV antiviral cell-based qHTS | Potency, µM (titrated, usually from 57.9 µM), inactives show top-dose activity change, negative = inhibition, actives largely listed as inhibitors | 410,000 tested, 1.2% active | AID 1159524; calls by dose curve; tested in HEK293T cells; further: read-out not given here; potency means the concentration at half of the fitted maximal effect; nearly all actives have a fitted effect of over 45% in size
* marks the source's active call; other numbers are inactive results; ? = inconclusive; · = not tested or not shown; [ ] = remark or other dose. Hits are enriched below; roughly 7.9% of the tested compounds scored in any of these assays. On the % scale 0 is the no-effect control and ±100 the full control effect.

SMILES	HCMV inh	MARV entry inh	Lassa entry inh	HCV inh	FMDV antiviral
COc1ccc(NC(=O)c2ccc(Cl)nc2)cc1S(=O)(=O)N1CCCCC1	-3	?	-17%	11µM*	?
CCCCNC(=O)CCc1c(C)nc2nc(-c3cc(OC)cc(OC)c3)nn2c1C	-95*	-3%	1%	0%	-24%
O=C(CSc1nnc(-c2ccccc2Cl)o1)N1CCCC1	15	?	2.8µM*	-21%	40%
CN1CCN(C(=O)c2sc(=S)n(-c3ccccc3)c2N)CC1	-92*	?	-2%	19%	2%
CCOC(=O)c1c(C)nc2c(c1-c1ccccc1)C(=O)c1ccccc1-2	-101*	?	?	?	7%
COCCN(C(=O)CCC(=O)Nc1cc(C)on1)C(C(=O)NC1CCCC1)c1ccccc1C (stereo not given)	-14	18%[46.1 µM]	23%[46.1 µM]	-9%	24%
Clc1ccc(CSc2nc3ccncc3[nH]2)cc1	68	·	·	-11%	-59%
O=C1CC(c2ccc3c(c2)OCCO3)Oc2ccc([N+](=O)[O-])cc21 (stereo not given)	-77*	·	·	-4%	?
CCS(=O)(=O)N1CCc2cc(C(=O)Nc3cc([N+](=O)[O-])ccc3C)ccc21	-9	7%[46.1 µM]	0%[46.1 µM]	·	?
CCC(=O)N1CCc2cc(Br)cc(S(=O)(=O)N3CCCC(C(=O)Nc4ccc(C(C)C)cc4)C3)c21 (stereo not given)	-3	-12%[46.1 µM]	-5%[46.1 µM]	·	-17%
O=C(CCC1N=C2c3ccccc3N=C(SCc3cccc(F)c3)N2C1=O)NCc1cccs1 (stereo not given)	-9	·	-6%[46.1 µM]	·	?
O=C(COc1ccc2oc3c(c2c1)CCCC3)Nc1ccc(Br)cc1	?	19%[46.1 µM]	-1%[46.1 µM]	·	-15%
Cc1cccc2c1nc(-c1ccccc1)n1nnnc21	-60*	-2%	-8%	-29%	-1%
CCOc1cc(-c2cc(-c3ccc(C)cc3)nc(N)c2C#N)ccc1O	13	?	?	25µM*	?
COc1ccc(CN(Cc2ccco2)C(=O)c2ccccc2F)cc1	-24	-10%[46.1 µM]	-25%[46.1 µM]	·	-10%
COc1cc(CC(=O)OCC(=O)c2ccc3c(c2)OCCO3)cc(OC)c1OC	-71*	?	?	?	-12%
CC1=CC(c2ccc(Cl)cc2)n2nc(N3C(=O)CCC3=O)nc2N1 (stereo not given)	·	19%	1%	24%	6%
Cc1cccc(NC(=S)NNC(=O)c2ccc(O)cc2O)c1C	-98*	?	5%[46.1 µM]	17%	15%
O=C(NCCc1cn2ccccc2n1)c1ccccc1F	-21	12%	16%	-2%	-15%
COCCCNc1ncnc2ccc(C)cc12	-63*	-27%	-23%	?	-29%
CCc1ccc(NCc2cc3cc4c(cc3n(CC(=O)Nc3ccccc3OC)c2=O)OCCO4)cc1	30	·	0%[46.1 µM]	·	13%
CCc1nc2c(OCCC3CCCCC3)cccn2c1N(C)C(=O)c1cccs1	-16	·	·	·	28µM*
CCN(CC(O)CON=C1c2ccccc2-c2ccccc21)S(=O)(=O)c1ccc(Cl)cc1 (stereo not given)	-31	?	1%	10µM*	-28%
COCCNCC(O)CON=C1c2ccccc2-c2ccccc21 (stereo not given)	-2	?	?	-10%	-15%
COc1ccc(NS(=O)(=O)c2ccc3c(c2)N(C(C)=O)CC(C)S3)c(OC)c1 (stereo not given)	-85*	·	·	11µM*	0%
SMILES	HCMV inh	MARV entry inh	Lassa entry inh	HCV inh	FMDV antiviral
CC1Cc2ccccc2N1S(=O)(=O)c1cccc(C(=O)N2CCCCC2)c1 (stereo not given)	-9	?	-30%	-22%	17%
Cc1ccccc1NC(=O)c1c(NC(=O)c2ccccc2)sc2c1CCC2	21	·	16%[46.1 µM]	·	-7%
CN(CP(=O)(O)C(O)c1ccccc1)S(C)(=O)=O (stereo not given)	-88*	-2%	-1%	14%	-4%
COc1ccc(C2=C(C)C(N3CCC(C(=O)Nc4cc(C)ccc4C)CC3)=NS2(=O)=O)cc1	6	·	-6%[46.1 µM]	·	-19%
O=C(NC1CCCCC1)Sc1ccc(Cl)cc1	14	19%[46.1 µM]	0%	-25%	32µM*
COc1ccc(-c2csc(NC(=O)CN3C(=O)C4CC=CCC4C3=O)n2)cc1OC (stereo not given)	-111*	·	·	?	?
CN(C)C(CNc1ncnc2sccc12)c1cccs1 (stereo not given)	3	·	·	11%	-5%
CCn1c(CNc2ccc(Cl)cc2)nnc1SCc1ccc(Cl)cc1	-11	?	?	?	-15%
COc1ccc(OCCNC2CCCC2)cc1	52	15%	0%	-4%	-4%
COc1ccc(-c2ccc3[nH]c4c(c3c2)CCN2C(=O)[C@@H]([C@H](C)O)[C@@H](N(C)C(=O)Nc3ccc(F)cc3)C[C@@H]42)cc1	-100*	·	·	·	?
CC(C)NC(=O)c1ccccc1NC(=O)C1COc2ccccc2O1 (stereo not given)	-33	-12%[46.1 µM]	-12%	?	?
Cc1cccc(C)c1-n1ncc(C(=O)N2CCN(c3ncccn3)CC2)c1C1CCN(C(=O)OC(C)(C)C)CC1	13	·	-15%[46.1 µM]	·	0%
COc1ccc(OCCN2CCN(C(=O)c3ccc(OC)c(OC)c3)CC2)cc1	-14	?	?	8.9µM*	?
O=C(N/N=C/c1cc(Br)ccc1OC(=O)c1ccc(Br)cc1)c1ccncc1	-16	1µM*	5.6µM*	3.2µM*	0%
Cc1ccc2c(c1)N(C(=O)CCC(=O)NCCCN1CCOCC1)CC(C)O2 (stereo not given)	-65*	·	·	11%	-20%
CC(=O)Nc1cccc(-c2ccnc3c2CC(C)(C(=O)Nc2ccc4c(c2)OCO4)O3)c1 (stereo not given)	-79*	·	·	·	-16%
O=C(c1cccn1-c1nnc(N2CCCCC2)s1)N1CCN(c2ccc(Cl)cc2)CC1	?	·	?	·	-28%
COc1cc(/C=C/C(=O)Nc2cccc(S(=O)(=O)NC3=NCCCCC3)c2)ccc1OCC#N	-31	?	-28%	6.3µM*	4%
CCCCC(=O)N(C)c1c(CC)nc2c(OCC3CCCCC3)cccn12	-64*	·	·	·	0%
CCN(CC)C(=O)CSc1nc2cc(OC)c(OC)cc2c(=O)n1Cc1ccc(Cl)cc1	-78*	?	?	?	-13%
N=C1C(c2nc(-c3ccc(Br)cc3)cs2)=C(O)CN1NC(=O)c1ccc([N+](=O)[O-])cc1	-102*	-19%[46.1 µM]	0%	2%	-2%
COc1cc(C=C2C(=O)C=CC2=O)ccc1O	-88*	·	·	·	?
Cc1ccc2cc(NC(=O)c3ccccc3C)ccc2n1	-100*	18%[46.1 µM]	-17%[46.1 µM]	-5%	35%
CN1CCN(C2=Cc3ccccc3Sc3cc(F)c(Cl)cc32)CC1	0	?	-2%	13µM*	?
O=C(OCc1ccccc1)N1CCC2CC1c1cc(N3CCOCC3)ccc12 (stereo not given)	14	·	·	0.32µM*	3%
Cc1oc(-c2ccccc2NC(=O)C2CCCO2)nc1CNC(=O)c1cc(F)c(F)cc1F (stereo not given)	·	·	·	·	-6%
COc1ccc(CN2CCN(C(C)C(=O)NC(C)c3ccc(F)cc3)CC2)cc1F (stereo not given)	?	?	-10%[46.1 µM]	-28%	-14%

Bioassay records (PubChem)
